Screens from PubChem.
Many of the other results were omitted from the sample, so hits are more common in it than they were.
KDM5B inh: blocks human KDM5B histone demethylase activity; KDM5B demethylase, FDH-coupled NADH fluorescence (FDH is formaldehyde dehydrogenase); Q9UGL1; Potency, µM (series often up to 57.7 µM), actives largely listed as inhibitors; actives 2.6% (n = 220,000); AID 1347165; active = well fitted inhibition curve with a large enough effect; also: 0% is about no effect; nearly all actives have a fitted effect of over 70% in size
Target sequence (Q9UGL1 whole entry, looked up): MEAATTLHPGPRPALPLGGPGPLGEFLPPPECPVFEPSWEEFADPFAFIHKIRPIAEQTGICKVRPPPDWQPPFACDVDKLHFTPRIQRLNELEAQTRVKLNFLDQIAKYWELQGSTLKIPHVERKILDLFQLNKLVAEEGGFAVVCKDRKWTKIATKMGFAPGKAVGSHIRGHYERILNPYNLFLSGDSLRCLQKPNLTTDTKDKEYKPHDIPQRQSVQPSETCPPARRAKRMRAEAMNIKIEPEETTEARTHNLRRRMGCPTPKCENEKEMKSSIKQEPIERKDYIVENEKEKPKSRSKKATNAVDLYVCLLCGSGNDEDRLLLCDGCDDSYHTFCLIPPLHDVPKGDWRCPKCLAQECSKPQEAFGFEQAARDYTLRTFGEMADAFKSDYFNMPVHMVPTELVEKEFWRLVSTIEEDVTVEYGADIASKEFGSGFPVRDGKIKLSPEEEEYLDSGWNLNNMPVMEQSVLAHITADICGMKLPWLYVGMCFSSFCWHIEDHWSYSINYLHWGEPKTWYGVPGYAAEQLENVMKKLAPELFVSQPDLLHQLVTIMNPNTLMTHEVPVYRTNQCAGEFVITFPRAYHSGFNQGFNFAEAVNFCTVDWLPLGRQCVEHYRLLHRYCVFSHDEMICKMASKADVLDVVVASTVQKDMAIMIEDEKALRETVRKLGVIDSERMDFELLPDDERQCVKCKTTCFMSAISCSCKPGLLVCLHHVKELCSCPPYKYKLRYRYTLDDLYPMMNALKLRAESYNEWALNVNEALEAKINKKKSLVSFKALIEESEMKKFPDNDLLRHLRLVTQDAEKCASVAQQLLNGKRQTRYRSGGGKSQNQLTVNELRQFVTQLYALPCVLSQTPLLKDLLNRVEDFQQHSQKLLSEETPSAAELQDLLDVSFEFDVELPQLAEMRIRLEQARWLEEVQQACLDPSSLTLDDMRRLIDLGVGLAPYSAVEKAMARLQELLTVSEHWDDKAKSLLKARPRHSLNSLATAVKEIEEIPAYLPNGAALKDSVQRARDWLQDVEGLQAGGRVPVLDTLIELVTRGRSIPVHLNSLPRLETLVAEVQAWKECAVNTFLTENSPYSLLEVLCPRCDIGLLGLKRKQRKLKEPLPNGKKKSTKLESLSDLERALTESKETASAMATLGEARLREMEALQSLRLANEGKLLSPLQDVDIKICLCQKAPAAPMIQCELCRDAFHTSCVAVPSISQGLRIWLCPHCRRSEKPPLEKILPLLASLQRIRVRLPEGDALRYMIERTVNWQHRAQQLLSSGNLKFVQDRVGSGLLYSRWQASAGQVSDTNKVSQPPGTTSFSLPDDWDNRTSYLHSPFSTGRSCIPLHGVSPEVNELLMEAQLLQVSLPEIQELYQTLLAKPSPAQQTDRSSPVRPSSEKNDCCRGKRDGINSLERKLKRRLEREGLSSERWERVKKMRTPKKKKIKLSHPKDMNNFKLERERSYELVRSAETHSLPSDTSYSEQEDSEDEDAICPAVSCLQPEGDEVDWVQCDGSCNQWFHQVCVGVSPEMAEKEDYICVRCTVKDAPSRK
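Inhibition is measured as reduced NADH fluorescence generation from FDH coupling to formaldehyde release. Truncated KDM5BΔAP at 200 nM final acts on H3K4me3 peptide (12.5 µM in substrate mix) in pH 7.5 HEPES buffer with Tween-20, 30 min, room temperature.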
* = called active by the depositor. Potency is read from the fitted curve at half-maximal effect.

What do the screens show for `CCc1ccc(NC(=O)Cn2c(-c3cnccn3)nc(C)c(C)c2=O)cc1`?
KDM5B inh: inactive

What do the screens show for `COc1ccc(-c2cc(CC3(NC4CCCCC4)COC3)no2)cc1`?
KDM5B inh: inactive

What do the screens show for `COc1ccc(NC(=O)c2ccc3c(c2)NC(C)(COc2ccc4[nH]ccc4c2)CO3)cn1` (centres undefined)?
KDM5B inh: 20µM*

Results for CCN1CCN(CCCN2CC3(CCN(Cc4ncc[nH]4)CC3)OC2=O)CC1 ?
KDM5B inh: inactive

How did COc1cccc(-c2nc(N3CCOCC3)cc3c2CN(CC(F)(F)F)C3=O)c1OC do in these assays?
KDM5B inh: 32µM*

What do the screens show for `CCOC(=O)c1ccccc1NC(=O)CSc1c(CC(C)C)cnc2c1c(=O)n(C)c(=O)n2C`?
KDM5B inh: inactive

What do the screens show for `Cc1c(Cl)cccc1NC(=O)NCCCN(C)CC(F)(F)F`?
KDM5B inh: inactive

What do the screens show for `CCc1ccc(-c2cc(C(=O)Nc3nn[nH]n3)c3ccccc3n2)cc1`?
KDM5B inh: inactive

What do the screens show for `Cc1cccc(NC(=O)c2ccc[n+]([O-])c2)n1`?
KDM5B inh: inactive

How did Cc1noc(-c2ccc3c(c2)OCO3)c1C(=O)NCc1ccccc1 do in these assays?
KDM5B inh: 28µM*

How did Cc1ccc(F)c(NC(=O)CCN=C2NS(=O)(=O)c3ccccc32)c1 do in these assays?
KDM5B inh: inactive

How did CN(C)C[C@@H]1CN(c2ccncn2)C[C@H]1NC(=O)c1cccn1C do in these assays?
KDM5B inh: inactive

How did CCOc1ccc(C2CCCN2C(=O)c2csc(-c3ccsc3)n2)cc1 (centres undefined) do in these assays?
KDM5B inh: inactive

Results for Cc1ccc(CNC(=O)N[C@@H]2CN(Cc3cccnc3)C[C@H]2CN(C)C)cc1 ?
KDM5B inh: inactive

Results for O=c1c2c(CO)c(-c3ccc(F)cc3)nn2ccn1Cc1ccccc1F ?
KDM5B inh: inactive

How did N#Cc1cccc(C(=O)N2CCCCCCNC(=O)[C@@H]3CCCC[C@@H]32)c1 do in these assays?
KDM5B inh: inactive

Results for O=C(Cc1cccc(F)c1)NCC1COc2ncncc2C(=O)N1Cc1ccccc1 (centres undefined) ?
KDM5B inh: 28µM*

What do the screens show for `CCOC(=O)c1c(CSc2ccccc2)n(C)c2cc(Br)c(OCC(O)CNC3CCCCC3)cc12` (centres undefined)?
KDM5B inh: inactive

Results for COc1ccc(S(=O)(=O)N2CC[C@H]3NC(=O)N(c4ccc(C(C)C)cc4)C(=O)[C@H]32)cc1 ?
KDM5B inh: inactive

How did NC(=O)CCN1CCN(S(=O)(=O)c2ccc(F)c(Cl)c2)CC1 do in these assays?
KDM5B inh: inactive

Results for O=C(c1cccc(O)c1)N1CC(COc2ccccc2)C2(C1)CN(C(=O)c1cn[nH]c1)C2 (centres undefined) ?
KDM5B inh: inactive

How did O=C1CC2(CCN(S(=O)(=O)c3ccccc3)CC2)Oc2cc(Cl)ccc21 do in these assays?
KDM5B inh: inactive

Results for COc1ccccc1CCC(=O)N1[C@@H]2CC[C@H]1CC(NC(=O)c1ccncc1)C2 (some centres undefined) ?
KDM5B inh: inactive

Results for C#CCNC(=O)c1nc(-c2ccsc2)c2cnccn12 ?
KDM5B inh: 32µM*

How did NC(=O)c1ccc(NC(=O)Cn2ccc3c(Cl)cccc32)cc1 do in these assays?
KDM5B inh: inactive

Results for CC(Oc1ccccc1)C(=O)N1CC(Oc2cccc(-c3nc(-c4ccccc4)no3)c2)C1 (centres undefined) ?
KDM5B inh: 22µM*

How did COc1ccc(CNC[C@H]2O[C@H](Cc3cc(-c4cccc(O)c4)on3)CC[C@@H]2O)cc1 do in these assays?
KDM5B inh: inactive

Results for COc1ccc(-c2onc(C)c2C(=O)NCCSCc2ccco2)cc1 ?
KDM5B inh: 22µM*

What do the screens show for `O=C(NCc1cccc(Cl)c1)c1ccc(CN2C(=O)NC3(CCOCC3)C2=O)cc1`?
KDM5B inh: inactive

What do the screens show for `Cc1nc(SCC(=O)N(c2ccccc2)c2ccccc2)oc1C`?
KDM5B inh: inactive

How did COc1ccccc1OCc1ccc(C(=O)O)o1 do in these assays?
KDM5B inh: inactive

Results for CC(c1nc(-c2ccccc2)no1)N1CCc2ccccc2C1 (centres undefined) ?
KDM5B inh: inactive

How did CN(c1ccccc1)c1ccc2nnc(-c3cc(C(=O)NCc4ccncc4)ccn3)n2n1 do in these assays?
KDM5B inh: 32µM*

How did Cc1ccc(SCCOc2ccccc2C=O)cc1 do in these assays?
KDM5B inh: inactive

How did N#Cc1cccnc1N1CCN(Cc2ccc(F)c(F)c2)C(CCO)C1 (centres undefined) do in these assays?
KDM5B inh: 13µM*

How did Cc1ccc(C(=O)N2CCc3nc(C(C)C)nc(-c4ccc(Cl)cc4)c3CC2)cc1 do in these assays?
KDM5B inh: inactive

How did CC(C)(C)NC(=O)CNC(=O)C1CCCN1S(=O)(=O)c1ccc(Cl)s1 (centres undefined) do in these assays?
KDM5B inh: inactive

Results for CC1CCN(C(=O)C[C@@H]2c3nc(NC(=O)C(C)(C)C)sc3C[C@@H]3[C@](C)(CO)[C@H](O)CC[C@]32C)CC1 ?
KDM5B inh: inactive

What do the screens show for `Cc1ccc(C(=O)Oc2cccc(Cl)c2)cc1`?
KDM5B inh: inactive

Results for FC(F)(F)c1cccc(OCc2noc(-c3ccsc3)n2)c1 ?
KDM5B inh: inactive

Results for COC[C@@H]1CN(C(=O)c2cc3ccccc3[nH]2)C[C@H]1c1ccncc1 ?
KDM5B inh: inactive

How did Cc1nc(CCC(=O)NCc2cc(Cl)cc3c(C)c(-c4ccccc4)[nH]c23)n[nH]1 do in these assays?
KDM5B inh: 25µM*

What do the screens show for `C[C@]1(O)CCN(C(=O)CCc2c[nH]c3ccccc23)C[C@@H]1O`?
KDM5B inh: inactive

Results for CN1CCN(C(=O)CCc2nc(C3CCCN3C(=O)NCCc3ccccc3)no2)CC1 (centres undefined) ?
KDM5B inh: inactive

Results for Cc1cc2cc(-c3c(C)noc3C)nc(NCc3cccc(F)c3)c2o1 ?
KDM5B inh: inactive

What do the screens show for `O=C(CCc1ccccc1)N1CCC2(CC1)N=C(c1ccc(Cl)cc1)NO2`?
KDM5B inh: inactive

Results for O=C(CN1CC2CC(C1)[C@H]1CCCC(=O)N1C2)NCCC1=CCCCC1 (some centres undefined) ?
KDM5B inh: inactive

What do the screens show for `COc1ccc(CCC(=O)N(C)C2CCc3nnc(C)n3CC2)cc1OC` (centres undefined)?
KDM5B inh: inactive

What do the screens show for `CC1CCC(NC(=O)c2csc3c2CCCCC3)CC1` (centres undefined)?
KDM5B inh: inactive

Results for COC1CCN(C(=O)c2cnc3c(c2)N(Cc2ccccc2)CCC3)CC1 ?
KDM5B inh: 40µM*

How did O=C(c1ccc(F)cc1)N1CCC(Cc2nc(-c3ccc(F)cc3)no2)CC1 do in these assays?
KDM5B inh: inactive

Results for COc1ccc(Nc2cc3c(cn2)CN(Cc2ccncc2)CCN3)cc1OC ?
KDM5B inh: inactive

Results for c1ccc(Nc2cc3c(cn2)NCCN(Cc2ccccn2)C3)cc1 ?
KDM5B inh: 35µM*

Results for CCC(C)NC(=O)N1CCCN(S(=O)(=O)c2ccccc2)CCC(=O)NCC1 (centres undefined) ?
KDM5B inh: inactive

How did COC[C@@H]1CN(C(=O)Cc2ccccc2Cl)C[C@H]1c1ccncc1 do in these assays?
KDM5B inh: inactive

How did O=C1CCN(C(=O)c2ccco2)CCCC(c2nc(-c3ccccc3)no2)CCN1 (centres undefined) do in these assays?
KDM5B inh: inactive

Results for CCCNC(=O)C1CCCN(Cc2cccc(C(F)(F)F)c2)C1 (centres undefined) ?
KDM5B inh: inactive

What do the screens show for `CCOc1cc(C(=O)NC2CCN(c3cc(-c4ccc(OC)cc4)[nH]n3)C2)cc(OCC)c1OCC` (centres undefined)?
KDM5B inh: inactive

Results for COCCN1CCN(C(=O)[C@@H]2Cc3cn(Cc4cc(C)on4)c4cccc(c34)[C@H](CC(C)C)N2)CC1 ?
KDM5B inh: inactive
